Experimental data taken from PubChem BioAssay AID1159580 (chemical genetic matrix, 2015).
Several values for one entry are separate records, joined by “and”; a condition that tells them apart may be missing. Identical values can stand only once. About 2,000 (36%) of roughly 5,500 compounds were called active. Not shown: some 18% with an inconclusive outcome. Cut-off read from the data, not from the text of the source: active = normalized growth mostly below about 0.91 (no sharp cut-off); inconclusive = no clear call, values can overlap the other calls; inactive = mostly above about 0.92. The list shows a part of the results.

Experiment: chemical genetic growth profiling, strain panel (AID 1159580);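 note: tested at 20 µM; growth read once vehicle control cultures reached saturation at 30 °C; 1 = growth at the plate median or of vehicle wells; lower values mean less growth of the strain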
Settings: S. cerevisiae deletion strains, growth OD

Measured: normalized growth

Nc1c2c(nc3ccccc13)CCCC2
inactive: locus YAL013W, strain DEP1, hits give low values 1.02 | locus YAL021C, strain ccr4, hits give low values 0.985 | locus YAL026C, strain drs2, hits give low values 0.975 | locus YAL030W, strain snc1, hits give low values 1.01 | locus YAL040C, strain CLN3, hits give low values 1.02 | locus YBL061C, strain skt5, hits give low values 0.984 | locus YBR009C, strain hhf1, hits give low values 0.978 | locus YBR021W, strain FUR4, hits give low values 0.853 | locus YBR023C, strain chs3, hits give low values 0.993 | locus YBR171W, strain sec66, hits give low values 0.959 | locus YBR229C, strain ROT2, hits give low values 1.02 | locus YBR231C, strain swc5, hits give low values 0.981 | locus YBR279W, strain paf1, hits give low values 1 | locus YCL011C, strain gbp2, hits give low values 1 | locus YCL016C, strain dcc1, hits give low values 1.01 | locus YCL029C, strain bik1, hits give low values 1.02 | locus YCL069W, strain vba3, hits give low values 0.989 | locus YCR088W, strain abp1, hits give low values 0.993 | locus YDL005C, strain med2, hits give low values 0.977 | locus YDL035C, strain GPR1, hits give low values 1.01 | locus YDL040C, strain nat1, hits give low values 0.989 | locus YDL074C, strain BRE1, hits give low values 1.01 | locus YDL101C, strain DUN1, hits give low values 1.02 | locus YDL134C, strain PPH21, hits give low values 1 | locus YDL185W, strain tfp1, hits give low values 1.01 | locus YDL192W, strain arf1, hits give low values 1.01 | locus YDR001C, strain nth1, hits give low values 0.983 | locus YDR069C, strain doa4, hits give low values 0.936 | locus YDR101C, strain arx1, hits give low values 1.02 | locus YDR137W, strain rgp1, hits give low values 1.02 | locus YDR150W, strain NUM1, hits give low values 1.02 and 0.999 | locus YDR159W, strain sac3, hits give low values 0.939 | locus YDR162C, strain NBP2, hits give low values 1.02 | locus YDR195W, strain ref2 0.963 | locus YDR297W, strain sur2, hits give low values 0.986 | locus YDR318W, strain mcm21, hits give low values 1.01 | locus YDR334W, strain swr1, hits give low values 0.974 | locus YDR335W, strain msn5, hits give low values 0.992 | locus YDR388W, hits give low values 1 | locus YDR392W, strain spt3, hits give low values 0.939 | locus YDR502C, strain sam2, hits give low values 1.02 | locus YEL003W, strain gim4, hits give low values 0.973 | locus YEL037C, strain rad23, hits give low values 0.978 | locus YEL061C, strain CIN8 (second series), hits give low values 0.983 | locus YEL061C, strain CIN8, hits give low values 1.01 | locus YER002W, strain NOP16, hits give low values 0.997 | locus YER015W, strain faa2, hits give low values 0.987 | locus YER016W, strain bim1, hits give low values 0.994 | locus YER110C, hits give low values 1.02 | locus YER111C, strain swi4, hits give low values 0.988 | locus YER155C, strain BEM2 (second series), hits give low values 0.902 | locus YER155C, strain BEM2, hits give low values 1 | locus YER167W, strain BCK2, hits give low values 1.01 | locus YFR010W, strain ubp6, hits give low values 0.944 | locus YGL078C, strain dbp3, hits give low values 1.02 | locus YGL086W, strain mad1, hits give low values 1.01 | locus YGL167C, strain pmr1, hits give low values 0.978 | locus YGL173C, strain kem1, hits give low values 0.958 | locus YGL227W, strain vid30, hits give low values 0.993 | locus YGL240W, strain doc1, hits give low values 0.946 | locus YGL248W, strain PDE1, hits give low values 1.02 | locus YGL253W, strain hxk2, hits give low values 0.96 | locus YGR078C, strain PAC10, hits give low values 0.992 | locus YGR135W, strain pre9, hits give low values 0.987 | locus YGR229C, strain SMI1, hits give low values 1.02 | locus YGR252W, strain gcn5, hits give low values 0.977 | locus YHR013C, strain ard1, hits give low values 0.867 | locus YHR027C, strain rpn1, hits give low values 0.968 | locus YHR030C, strain SLT2, hits give low values 1.01 and 0.987 | locus YHR079C, strain IRE1 (second series), hits give low values 1.02 | locus YHR079C, strain IRE1, hits give low values 1 | locus YHR094C, strain hxt1, hits give low values 1.02 | locus YHR129C, strain ARP1, hits give low values 1.02 | locus YHR142W, strain chs7, hits give low values 1 | locus YHR200W, strain rpn10, hits give low values 1.01 | locus YIL066C, strain RNR3, hits give low values 1.02 | locus YIL073C, strain SPO22, hits give low values 1.14 | locus YIL125W, strain kgd1, hits give low values 1.02 | locus YIR030C, strain dcg1, hits give low values 1.02 | locus YJL092W, strain hpr5, hits give low values 0.983 | locus YJL095W, strain BCK1 (second series), hits give low values 0.991 | locus YJL095W, strain BCK1, hits give low values 1.01 and 1 | locus YJL115W, strain asf1, hits give low values 0.981 | locus YJL129C, strain trk1, hits give low values 0.997 | locus YJL134W, strain LCB3, hits give low values 1.01 | locus YJL154C, strain vps35, hits give low values 0.974 | locus YJL164C, strain tpk1, hits give low values 1.01 | locus YJL166W, strain qcr8, hits give low values 0.992 | locus YJL168C, strain set2, hits give low values 1.01 | locus YJL187C, strain SWE1 (second series), hits give low values 1.01 | locus YJR043C, strain POL32, hits give low values 1.04 | locus YJR066W, strain TOR1, hits give low values 0.987 | locus YJR075W, strain HOC1, hits give low values 0.976 | locus YKL009W, strain mrt4, hits give low values 1.01
